MITF inh = MITF inhibitors, primary screen, biochemical, AlphaScreen, human; inhibition, % at 2.6 µM; AlphaScreen MITF homodimerization, bead proximity signal; actives 0.91% (n = 650,000); in the data active = inhibition above about 50%;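 also: 0% = vehicle wells with protein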
FBW7 activator = FBW7 E3 ligase activators, primary screen, biochemical, AlphaScreen, human | F-box/WD repeat-containing protein 7 (Homo sapiens), Q969H0 | AlphaScreen FBW7–phospho-cyclin E peptide binding, activator screen | normalized activity (activation), % at 26.1 µM | actives 0.13% (n = 650,000) | AID 1259310, 2017; in the data active = normalized activity above about 1.9%;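 also: purified mutant Fbw7 with reduced substrate affinity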
TEAD-YAP inh = TEAD-YAP interaction inhibition, primary screen, TEAD-YAP interaction inhibitor project, luminescence, HEK-TIYL cells | inhibition, % at 9.12 µM | actives 1.4% (n = 640,000) | TEAD-Gal4/YAP UAS-luciferase luminescence; in the data active = inhibition above about 32%;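 also: 0% = median of test compound wells and 100% = reference inhibitor wells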
GPR151 activ = activators of human GPR151, primary screen, cell-based, PathHunter beta-arrestin, luminescence; PathHunter beta-arrestin GPR151 cells; actives 1% (n = 650,000); activation, % at 11.2 µM; in the data active = activation above about 4.9%;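 also: 0% = median of compound wells and 100% = cells with positive control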
GPR151 conf act = GPR151 activators, triplicate retest, confirmation, cell-based, PathHunter beta-arrestin, luminescence | activation, % at 11.2 µM | AID 1508609, 2020 | GPR151 PathHunter beta-arrestin cells, 90 min; % of EA-reagent control over plate median | shares compounds with GPR151 activ | 6,700 tested, under 10 active;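 active = mean percent activation across replicates above the confirmation screen cutoff of 4.91%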
GPR119 ag = GPR119 activators in beta-arrestin cells, counter-screen for GPR151 activator project, cell-based, PathHunter beta-arrestin, luminescence, triplicate; 90 min; 0 = compound-well median, 100 = enzyme-acceptor control; shares compounds with GPR151 activ; activation, % at 11.2 µM; actives 0.3% (n = 6,700);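 active = mean percent activation in the counterscreen above 29.09%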;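 also: counterscreen on off-target GPR119 to flag nonselective hits from the GPR151 activator screen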
An asterisk follows results filed as active; x = not tested or not shown; ! = repeats disagree. Only some compounds are listed: those with a hit (about 3.5% of all), similar ones and a draw of the others.

SMILES | MITF inh | FBW7 activator | TEAD-YAP inh | GPR151 activ | GPR151 conf act | GPR119 ag
COc1ccc(S(=O)(=O)N(CC(=O)Nc2ccccc2)c2ccc(C)cc2)cc1OC | 0.1 | -0.2 | -0.5 | 1.9 | x | x
N#Cc1ccc2c(c1)N(Cc1ccccc1F)C(=O)C1CCCN21 (stereo unspecified) | -2.8 | 0.5 | 4.8 | 1.7 | x | x
O=C(O)COc1ccc(NC(=O)C(c2ccccc2)c2ccccc2)cc1 | 10.2 | 0.1 | -10.3 | 4.9* | -1.4 | -12.7
O=C(Cc1ccccc1[N+](=O)[O-])NNC(=O)Nc1ccc2c(c1)OCO2 | -2.7 | -0.1 | -12.1 | 5.1* | 1.0 | -1.9
CC(Oc1ccc(Br)cc1)C(=O)Nc1ccccc1 (stereo unspecified) | -15.8 | -0.2 | 0.9 | -1.1 | x | x
Cc1cc(C(=O)NC(C)C(=O)O)cc(C)c1[N+](=O)[O-] (stereo unspecified) | 0.1 | 0.0 | 2.3 | 5.0* | 0.3 | 0.1
COc1ccc(Cl)cc1NC(=S)N(Cc1cccc(Br)c1)CC1CCC(C(=O)O)CC1 (stereo unspecified) | -12.6 | 0.1 | 5.6 | 15.2* | -0.9 | 5.7
CCCCCNC(=O)c1sc(=S)n(CCc2ccccc2)c1N | -7.4 | -0.2 | 4.2 | 1.2 | x | x
O=C(NCc1ccccc1)c1cnc(-c2ccccc2)s1 | 7.3 | -0.2 | -38.4 | 6.6* | -0.3 | -14.0
CC1CN(C(=O)CCC(=O)N2CCOCC2)c2ccccc2O1 (stereo unspecified) | 3.5 | 0.2 | 7.8 | 8.3* | -0.6 | -18.7
O=c1c2nccnc2nc(SCc2cccc(F)c2)n1Cc1ccco1 | -18.1 | 0.2 | 5.6 | 11.8* | -0.3 | -0.5
COc1cc(C2CC(=O)NC3=C2C(=O)CC(c2ccc(OC)c(OC)c2)C3)ccc1O (stereo unspecified) | 16.8 | 0.7 | 9.9 | -0.6 | x | x
O=C(CNC(=S)N(Cc1cccs1)C1CCCCC1)NC1CCCC1 | 1.8 | -0.1 | 7.3 | 6.2* | -0.6 | 3.6
CN1CCN(C(c2ccc(F)cc2)c2nnnn2C2CCCC2)CC1 (stereo unspecified) | 9.3 | 0.4 | 6.0 | -1.0 | x | x
CC(C)n1cnc2c(Nc3ccc(Oc4ccccc4)cc3)nc(Nc3ccncc3)nc21 | 12.5 | 0.3 | 13.1 | 0.0 | x | x
O=C(Nc1cc(=O)[nH]c(=O)[nH]1)c1cccc(C(=O)Nc2cc(=O)[nH]c(=O)[nH]2)c1 | 2.5 | -0.1 | -6.9 | 0.1 | x | x
O=C(c1cccc(Nc2nccc(-c3ccc4nc(C5CC5)[nH]c(=O)c4c3)n2)c1)N1CCCC1 | 21.2 | 0.7 | -20.8 | -2.8 | x | x
COc1ccc(N=C2SC(CC(=O)Nc3ccc(OC)cc3OC)C(=O)N2C)cc1 (stereo unspecified) | -3.8 | -0.1 | -0.3 | 6.6* | 3.6 | 2.3
O=C(COc1ccccc1[N+](=O)[O-])Nc1cccc(Cl)c1N1CCOCC1 | -1.5 | 0.1 | 13.4 | 5.0* | -0.6 | -2.7
COc1ccc(N2CC(O)(c3ccc(OC)cc3)[N+]3=C2SCCC3)cc1 (stereo unspecified) | -4.6 | 0.0 | -0.3 | 1.5 | x | x
C=CCS/C(=C(/C#N)C(N)=O)c1cc2c([nH]1)CCCC2 | 6.1 | -0.2 | -1.6 | 8.6* | 0.1 | 5.3
O=C(Nc1cccc(N2CCC(NCc3cccnc3)CC2)c1)C1CC1 | 0.4 | -0.1 | -9.4 | 5.5* | 0.8 | 18.9
COC(=O)c1cc2c(cc1NC(=O)NCc1noc3ccccc13)OCO2 | 9.0 | 0.0 | 11.0 | 9.2* | 0.6 | -3.4
COc1ccccc1/C=C(/C(=O)OCC(N)=O)c1ccccc1 | -0.9 | 0.1 | 7.2 | 0.5 | x | x
OCCNc1ncnc2scc(-c3ccccc3)c12 | 19.9 | 1.1 | 18.6 | -0.2 | x | x
CCOC(=O)N1CCN(C(=O)CSc2ccc(-c3cccnc3)nn2)CC1 | 6.8 | 0.9 | 9.1 | 4.9* | 0.7 | 6.0
CCOC(=O)c1cccc(NC(=O)CCc2c(C)nc3nc(CN)nn3c2C)c1 | 3.0 | -0.2 | 12.4 | 5.9* | -1.9 | -20.5
COc1cc(Nc2nc(N3CCCC3CO)nc3c2ncn3-c2ccsc2)cc(OC)c1OC (stereo unspecified) | 20.4 | -0.4 | 18.0 | -0.6 | x | x
CCOCCCNC(=S)N1CCN(c2nc(-c3ccc(F)cc3)cs2)CC1 | 7.4 | 0.1 | 32.8* | 5.8* | 1.3 | 20.5

Screening data as filed in PubChem.
